Measured values reported in the supplement of paper PMC4466140.

B1: unnamed (peptide)
chain: TPTSGPPLLPPRNTM
B2: unnamed (peptide)
chain: STPQTMRQAPKRPDA

molecular target: AgAbp1; experiment: SPOT peptide array binding signal intensity (averaged, normalized) (arbitrary units (background-subtracted, floor 0; scale differs between SH3 domains)); higher = stronger binding of the SH3 domain to the peptide
Procedure, shortened: (§1)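 E. coli BL21(DE3) was used to express GST-fused SH3 domains from four yeast species, which were then purified on glutathione Sepharose. These were incubated at 10 μg/ml in TBS-based blocking buffer overnight at 4°C on cellulose membranes carrying synthetic 15-mer peptides, in which cysteines were replaced by serines. Binding signal is the replicate average of normalized, background-subtracted spot intensity, in arbitrary units that differ between domains.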

Row | Binder | SPOT peptide array binding signal intensity
1 | B1 | ≤ 0
2 | B2 | ≤ 0

molecular target: AgBbc1; experiment: as above
Procedure, shortened: as §1

Row | Binder | SPOT peptide array binding signal intensity
3 | B1 | 128
4 | B2 | 206

molecular target: AgBem1-D1; experiment: as above
Procedure, shortened: as §1

Row | Binder | SPOT peptide array binding signal intensity
5 | B1 | ≤ 0
6 | B2 | 540

molecular target: AgBzz1-D1; experiment: as above
Procedure, shortened: as §1

Row | Binder | SPOT peptide array binding signal intensity
7 | B1 | 15
8 | B2 | 10

molecular target: AgBzz1-D2; experiment: as above
Procedure, shortened: as §1

Row | Binder | SPOT peptide array binding signal intensity
9 | B1 | ≤ 0
10 | B2 | 20

molecular target: AgCyk3; experiment: as above
Procedure, shortened: as §1

Row | Binder | SPOT peptide array binding signal intensity
11 | B1 | 6
12 | B2 | ≤ 0

molecular target: AgFus1; experiment: as above
Procedure, shortened: as §1

Row | Binder | SPOT peptide array binding signal intensity
13 | B1 | ≤ 0
14 | B2 | 34.5

molecular target: AgHof1; experiment: as above
Procedure, shortened: as §1

Row | Binder | SPOT peptide array binding signal intensity
15 | B1 | 21.2
16 | B2 | 10.5

molecular target: AgHse1; experiment: as above
Procedure, shortened: as §1

Row | Binder | SPOT peptide array binding signal intensity
17 | B1 | 65.5
18 | B2 | 122

molecular target: AgLsb1; experiment: as above
Procedure, shortened: as §1

Row | Binder | SPOT peptide array binding signal intensity
19 | B1 | 778
20 | B2 | 6.5

molecular target: AgLsb4; experiment: as above
Procedure, shortened: as §1

Row | Binder | SPOT peptide array binding signal intensity
21 | B1 | 5100
22 | B2 | ≤ 0

molecular target: AgMyo5; experiment: as above
Procedure, shortened: as §1

Row | Binder | SPOT peptide array binding signal intensity
23 | B1 | 124
24 | B2 | 6

molecular target: AgNbp2; experiment: as above
Procedure, shortened: as §1

Row | Binder | SPOT peptide array binding signal intensity
25 | B1 | ≤ 0
26 | B2 | 1030

molecular target: AgRvs167; experiment: as above
Procedure, shortened: as §1

Row | Binder | SPOT peptide array binding signal intensity
27 | B1 | 801
28 | B2 | 0.833

molecular target: AgSho1; experiment: as above
Procedure, shortened: as §1

Row | Binder | SPOT peptide array binding signal intensity
29 | B1 | ≤ 0
30 | B2 | 25

molecular target: AgSla1-D1-D2; experiment: as above
Procedure, shortened: as §1

Row | Binder | SPOT peptide array binding signal intensity
31 | B1 | ≤ 0
32 | B2 | 4

molecular target: AgSla1-D3; experiment: as above
Procedure, shortened: as §1

Row | Binder | SPOT peptide array binding signal intensity
33 | B1 | 0.5
34 | B2 | 0.5

molecular target: CaAbp1-D1; experiment: as above
Procedure, shortened: as §1

Row | Binder | SPOT peptide array binding signal intensity
35 | B1 | ≤ 0
36 | B2 | ≤ 0

molecular target: CaAbp1-D2; experiment: as above
Procedure, shortened: as §1

Row | Binder | SPOT peptide array binding signal intensity
37 | B1 | ≤ 0
38 | B2 | 13

molecular target: CaBbc1; experiment: as above
Procedure, shortened: as §1

Row | Binder | SPOT peptide array binding signal intensity
39 | B1 | 153
40 | B2 | 1170

molecular target: CaBem1-D1; experiment: as above
Procedure, shortened: as §1

Row | Binder | SPOT peptide array binding signal intensity
41 | B1 | 0.5
42 | B2 | 174

molecular target: CaBzz1-D1; experiment: as above
Procedure, shortened: as §1

Row | Binder | SPOT peptide array binding signal intensity
43 | B1 | 91
44 | B2 | 532

molecular target: CaBzz1-D2; experiment: as above
Procedure, shortened: as §1

Row | Binder | SPOT peptide array binding signal intensity
45 | B1 | 33.5
46 | B2 | 105

molecular target: CaCyk3; experiment: as above
Procedure, shortened: as §1

Row | Binder | SPOT peptide array binding signal intensity
47 | B1 | 1
48 | B2 | 29

molecular target: CaFus1; experiment: as above
Procedure, shortened: as §1

Row | Binder | SPOT peptide array binding signal intensity
49 | B1 | 25
50 | B2 | 202

molecular target: CaHof1; experiment: as above
Procedure, shortened: as §1

Row | Binder | SPOT peptide array binding signal intensity
51 | B1 | 4.75
52 | B2 | ≤ 0

molecular target: CaHse1; experiment: as above
Procedure, shortened: as §1

Row | Binder | SPOT peptide array binding signal intensity
53 | B1 | 100
54 | B2 | 83

molecular target: CaLsb1; experiment: as above
Procedure, shortened: as §1

Row | Binder | SPOT peptide array binding signal intensity
55 | B1 | 5.5
56 | B2 | 0.5

molecular target: CaLsb4; experiment: as above
Procedure, shortened: as §1

Row | Binder | SPOT peptide array binding signal intensity
57 | B1 | 5320
58 | B2 | 283

molecular target: CaMyo5; experiment: as above
Procedure, shortened: as §1

Row | Binder | SPOT peptide array binding signal intensity
59 | B1 | 36.8
60 | B2 | 88

molecular target: CaNbp2; experiment: as above
Procedure, shortened: as §1

Row | Binder | SPOT peptide array binding signal intensity
61 | B1 | 21

molecular target: CaRvs167; experiment: as above
Procedure, shortened: as §1

Row | Binder | SPOT peptide array binding signal intensity
62 | B1 | 2460

molecular target: CaRvs167-3; experiment: as above
Procedure, shortened: as §1

Row | Binder | SPOT peptide array binding signal intensity
63 | B1 | ≤ 0

molecular target: CaSho1; experiment: as above
Procedure, shortened: as §1

Row | Binder | SPOT peptide array binding signal intensity
64 | B1 | 5.5

molecular target: CaSla1-D1-D2; experiment: as above
Procedure, shortened: as §1

Row | Binder | SPOT peptide array binding signal intensity
65 | B1 | 185

molecular target: CaSla1-D3; experiment: as above
Procedure, shortened: as §1

Row | Binder | SPOT peptide array binding signal intensity
66 | B1 | 23.8

molecular target: ScAbp1; experiment: as above
Procedure, shortened: as §1

Row | Binder | SPOT peptide array binding signal intensity
67 | B1 | ≤ 0

molecular target: ScBbc1; experiment: as above
Procedure, shortened: as §1

Row | Binder | SPOT peptide array binding signal intensity
68 | B1 | 1

molecular target: ScBem1-D1; experiment: as above
Procedure, shortened: as §1

Row | Binder | SPOT peptide array binding signal intensity
69 | B1 | ≤ 0

molecular target: ScBzz1-D1; experiment: as above
Procedure, shortened: as §1

Row | Binder | SPOT peptide array binding signal intensity
70 | B1 | 3

molecular target: ScBzz1-D2; experiment: as above
Procedure, shortened: as §1

Row | Binder | SPOT peptide array binding signal intensity
71 | B1 | ≤ 0

molecular target: ScCyk3; experiment: as above
Procedure, shortened: as §1

Row | Binder | SPOT peptide array binding signal intensity
72 | B1 | 2

molecular target: ScFus1; experiment: as above
Procedure, shortened: as §1

Row | Binder | SPOT peptide array binding signal intensity
73 | B1 | ≤ 0

molecular target: ScHof1; experiment: as above
Procedure, shortened: as §1

Row | Binder | SPOT peptide array binding signal intensity
74 | B1 | 8

molecular target: ScHse1; experiment: as above
Procedure, shortened: as §1

Row | Binder | SPOT peptide array binding signal intensity
75 | B1 | ≤ 0

molecular target: ScLsb1; experiment: as above
Procedure, shortened: as §1

Row | Binder | SPOT peptide array binding signal intensity
76 | B1 | 1070

molecular target: ScLsb2; experiment: as above
Procedure, shortened: as §1

Row | Binder | SPOT peptide array binding signal intensity
77 | B1 | 65.5

molecular target: ScLsb3; experiment: as above
Procedure, shortened: as §1

Row | Binder | SPOT peptide array binding signal intensity
78 | B1 | 6040

molecular target: ScLsb4; experiment: as above
Procedure, shortened: as §1

Row | Binder | SPOT peptide array binding signal intensity
79 | B1 | 6540

molecular target: ScMyo3; experiment: as above
Procedure, shortened: as §1

Row | Binder | SPOT peptide array binding signal intensity
80 | B1 | 538

molecular target: ScMyo5; experiment: as above
Procedure, shortened: as §1

Row | Binder | SPOT peptide array binding signal intensity
81 | B1 | 80

molecular target: ScNbp2; experiment: as above
Procedure, shortened: as §1

Row | Binder | SPOT peptide array binding signal intensity
82 | B1 | ≤ 0

molecular target: ScPex13; experiment: as above
Procedure, shortened: as §1

Row | Binder | SPOT peptide array binding signal intensity
83 | B1 | 1680

molecular target: ScRvs167; experiment: as above
Procedure, shortened: as §1

Row | Binder | SPOT peptide array binding signal intensity
84 | B1 | 2570

molecular target: ScSho1; experiment: as above
Procedure, shortened: as §1

Row | Binder | SPOT peptide array binding signal intensity
85 | B1 | 1.5

molecular target: ScSla1-D1-D2; experiment: as above
Procedure, shortened: as §1

Row | Binder | SPOT peptide array binding signal intensity
86 | B1 | 268

molecular target: ScSla1-D3; experiment: as above
Procedure, shortened: as §1

Row | Binder | SPOT peptide array binding signal intensity
87 | B1 | 51.5

molecular target: SpAbp1-D1; experiment: as above
Procedure, shortened: as §1

Row | Binder | SPOT peptide array binding signal intensity
88 | B1 | 3

molecular target: SpBbc1; experiment: as above
Procedure, shortened: as §1

Row | Binder | SPOT peptide array binding signal intensity
89 | B1 | ≤ 0

molecular target: SpBzz1-D1; experiment: as above
Procedure, shortened: as §1

Row | Binder | SPOT peptide array binding signal intensity
90 | B1 | 176

molecular target: SpBzz1-D2; experiment: as above
Procedure, shortened: as §1

Row | Binder | SPOT peptide array binding signal intensity
91 | B1 | 1

molecular target: SpCyk3; experiment: as above
Procedure, shortened: as §1

Row | Binder | SPOT peptide array binding signal intensity
92 | B1 | 4.5

molecular target: SpHof1; experiment: as above
Procedure, shortened: as §1

Row | Binder | SPOT peptide array binding signal intensity
93 | B1 | 12.5

molecular target: SpHof1-2; experiment: as above
Procedure, shortened: as §1

Row | Binder | SPOT peptide array binding signal intensity
94 | B1 | 19

molecular target: SpHof1-3; experiment: as above
Procedure, shortened: as §1

Row | Binder | SPOT peptide array binding signal intensity
95 | B1 | 18.8

molecular target: SpHse1; experiment: as above
Procedure, shortened: as §1

Row | Binder | SPOT peptide array binding signal intensity
96 | B1 | 31.5

molecular target: SpLsb1; experiment: as above
Procedure, shortened: as §1

Row | Binder | SPOT peptide array binding signal intensity
97 | B1 | 1190

molecular target: SpLsb4; experiment: as above
Procedure, shortened: as §1

Row | Binder | SPOT peptide array binding signal intensity
98 | B1 | 6300

molecular target: SpMyo1; experiment: as above
Procedure, shortened: as §1

Row | Binder | SPOT peptide array binding signal intensity
99 | B1 | 156

molecular target: SpNbp2; experiment: as above
Procedure, shortened: as §1

Row | Binder | SPOT peptide array binding signal intensity
100 | B1 | ≤ 0

molecular target: SpPex13; experiment: as above
Procedure, shortened: as §1

Row | Binder | SPOT peptide array binding signal intensity
101 | B1 | 84.5

molecular target: SpRvs167; experiment: as above
Procedure, shortened: as §1

Row | Binder | SPOT peptide array binding signal intensity
102 | B1 | 2660

molecular target: SpSla1-D1-D2; experiment: as above
Procedure, shortened: as §1

Row | Binder | SPOT peptide array binding signal intensity
103 | B1 | 3

molecular target: SpSla1-D3; experiment: as above
Procedure, shortened: as §1

Row | Binder | SPOT peptide array binding signal intensity
104 | B1 | 4.5
